In PMC7862700, “An all-to-all approach to the identification of sequence-specific readers for epigenetic DNA modifications on cytosine”:

Experiments:
Assay in all cases: DAPPL (digital affinity profiling via proximity ligation, sequencing); 10 mM Tris-HCl pH 7.5, 50 mM NaCl, 1 mM DTT, 4% glycerol, room temperature, 30 min; GST-TFs on glutathione beads, 16-mer random dsDNA library, 0.1% formaldehyde crosslink after washing; high values mean tight binding
FLI1 = molecular target: T1, FLI1 (Homo sapiens, UniProt Q01543 1-452); settings: protein: recombinant; tags: N-terminal GST; dsDNA, one strand shown
T1 sequence: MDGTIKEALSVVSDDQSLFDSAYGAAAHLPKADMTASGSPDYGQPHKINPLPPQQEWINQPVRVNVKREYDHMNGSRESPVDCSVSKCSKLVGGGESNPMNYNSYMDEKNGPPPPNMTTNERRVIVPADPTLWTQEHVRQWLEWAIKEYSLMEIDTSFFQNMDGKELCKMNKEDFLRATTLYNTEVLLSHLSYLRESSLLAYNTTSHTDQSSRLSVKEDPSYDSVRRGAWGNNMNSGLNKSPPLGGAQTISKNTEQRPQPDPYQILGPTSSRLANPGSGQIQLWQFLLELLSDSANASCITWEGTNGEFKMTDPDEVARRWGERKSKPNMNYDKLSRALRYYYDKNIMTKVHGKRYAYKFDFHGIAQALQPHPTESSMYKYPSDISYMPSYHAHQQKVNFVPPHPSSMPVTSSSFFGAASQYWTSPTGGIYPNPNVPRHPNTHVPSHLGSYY
In short: (§1)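 A tag-only sample was pooled with DNA-barcoded human transcription factors that had been expressed in yeast as GST fusions and captured on glutathione beads. The pools were incubated for 30 min at room temperature with 200 nmole of a random double-stranded 16-mer DNA library in Tris/NaCl/DTT/glycerol buffer, then washed, crosslinked with 0.1% formaldehyde, proximity-ligated (BsaI/T4 ligase, 1 h, 37 °C), PCR-amplified and sequenced on an Illumina NextSeq500. Binding signal is each hexamer's read frequency for a factor divided by its frequency for the tag-only sample.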

ELK1 = molecular target: T2, ELK1 (Homo sapiens, UniProt P19419 1-428); settings: protein: recombinant; tags: N-terminal GST; dsDNA, one strand shown
T2 sequence: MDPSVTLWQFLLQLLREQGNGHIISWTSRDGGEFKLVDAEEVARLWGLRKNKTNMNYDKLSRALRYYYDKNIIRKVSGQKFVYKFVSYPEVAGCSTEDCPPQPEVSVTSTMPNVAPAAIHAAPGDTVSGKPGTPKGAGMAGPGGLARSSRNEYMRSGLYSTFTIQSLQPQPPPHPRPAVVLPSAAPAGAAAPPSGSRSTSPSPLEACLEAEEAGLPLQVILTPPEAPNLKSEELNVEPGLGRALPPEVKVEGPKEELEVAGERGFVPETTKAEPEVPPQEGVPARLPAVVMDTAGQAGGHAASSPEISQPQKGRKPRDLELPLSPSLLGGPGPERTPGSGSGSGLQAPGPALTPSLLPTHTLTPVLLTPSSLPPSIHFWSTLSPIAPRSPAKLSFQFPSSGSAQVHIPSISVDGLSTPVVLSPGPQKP
In short: as §1

GABPA = molecular target: T3, GABPA (Homo sapiens, UniProt Q06546 1-454); settings: protein: recombinant; tags: N-terminal GST; dsDNA, one strand shown
T3 sequence: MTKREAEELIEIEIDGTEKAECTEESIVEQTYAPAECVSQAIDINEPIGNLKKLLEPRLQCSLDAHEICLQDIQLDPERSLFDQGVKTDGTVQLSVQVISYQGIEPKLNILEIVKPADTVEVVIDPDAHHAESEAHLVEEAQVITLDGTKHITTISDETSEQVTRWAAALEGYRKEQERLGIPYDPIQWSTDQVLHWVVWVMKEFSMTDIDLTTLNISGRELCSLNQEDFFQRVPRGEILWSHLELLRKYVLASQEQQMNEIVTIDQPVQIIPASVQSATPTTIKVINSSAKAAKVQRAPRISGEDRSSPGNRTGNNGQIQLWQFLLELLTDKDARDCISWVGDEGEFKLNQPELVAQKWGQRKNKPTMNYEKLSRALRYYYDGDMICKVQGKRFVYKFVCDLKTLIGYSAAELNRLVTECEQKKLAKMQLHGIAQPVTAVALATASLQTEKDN
In short: as §1

ERG = molecular target: T4, ERG (Homo sapiens, UniProt P11308 1-479); settings: protein: recombinant; tags: N-terminal GST; dsDNA, one strand shown
T4 sequence: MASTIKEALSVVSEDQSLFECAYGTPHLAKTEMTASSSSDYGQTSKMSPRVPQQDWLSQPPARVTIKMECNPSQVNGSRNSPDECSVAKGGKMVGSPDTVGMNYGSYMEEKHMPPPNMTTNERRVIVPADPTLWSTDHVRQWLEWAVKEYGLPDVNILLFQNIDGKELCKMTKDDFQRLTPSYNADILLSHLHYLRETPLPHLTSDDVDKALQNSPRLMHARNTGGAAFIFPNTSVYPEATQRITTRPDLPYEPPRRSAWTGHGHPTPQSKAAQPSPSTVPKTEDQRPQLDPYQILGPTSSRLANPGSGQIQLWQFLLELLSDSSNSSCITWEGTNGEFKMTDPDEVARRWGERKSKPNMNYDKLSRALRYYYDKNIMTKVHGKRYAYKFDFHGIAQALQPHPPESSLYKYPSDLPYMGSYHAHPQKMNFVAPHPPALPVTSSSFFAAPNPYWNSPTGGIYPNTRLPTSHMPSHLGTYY
In short: as §1

ELF1 = ELF1 (Homo sapiens, UniProt P32519 1-619); settings: protein: recombinant; tags: N-terminal GST; dsDNA, one strand shown
ELF1, sequence (P32519 whole entry): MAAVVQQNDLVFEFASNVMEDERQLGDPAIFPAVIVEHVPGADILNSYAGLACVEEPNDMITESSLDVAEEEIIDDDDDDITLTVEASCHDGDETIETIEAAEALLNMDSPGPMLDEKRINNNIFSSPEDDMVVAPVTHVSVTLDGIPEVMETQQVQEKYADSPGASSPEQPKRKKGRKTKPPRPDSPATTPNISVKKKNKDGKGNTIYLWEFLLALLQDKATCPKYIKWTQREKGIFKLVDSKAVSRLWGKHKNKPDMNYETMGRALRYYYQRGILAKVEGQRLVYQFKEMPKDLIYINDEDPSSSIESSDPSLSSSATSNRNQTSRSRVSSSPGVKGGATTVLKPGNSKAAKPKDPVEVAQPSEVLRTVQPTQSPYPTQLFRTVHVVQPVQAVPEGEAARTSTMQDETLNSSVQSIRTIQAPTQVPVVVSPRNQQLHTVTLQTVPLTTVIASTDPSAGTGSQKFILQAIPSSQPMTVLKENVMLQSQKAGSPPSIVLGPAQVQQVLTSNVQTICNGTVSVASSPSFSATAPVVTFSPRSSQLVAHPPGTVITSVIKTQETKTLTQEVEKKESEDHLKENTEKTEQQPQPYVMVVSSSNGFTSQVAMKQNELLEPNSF
In short: as §1

EHF = molecular target: T5, EHF (Homo sapiens, UniProt Q9NZC4 1-300); settings: protein: recombinant; tags: N-terminal GST; dsDNA, one strand shown
T5 sequence: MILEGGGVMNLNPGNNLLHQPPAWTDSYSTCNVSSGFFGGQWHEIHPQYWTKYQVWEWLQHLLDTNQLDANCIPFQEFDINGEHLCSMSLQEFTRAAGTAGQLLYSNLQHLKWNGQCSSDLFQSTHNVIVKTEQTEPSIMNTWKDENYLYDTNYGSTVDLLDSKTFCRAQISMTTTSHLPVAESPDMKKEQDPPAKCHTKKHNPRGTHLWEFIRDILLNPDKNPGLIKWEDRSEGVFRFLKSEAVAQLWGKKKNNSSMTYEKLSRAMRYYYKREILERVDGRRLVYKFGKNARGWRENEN
In short: as §1

SPI1 = SPI1 (Homo sapiens, UniProt P17947 1-270); settings: protein: recombinant; tags: N-terminal GST; dsDNA, one strand shown
In short: as §1

SPIB = SPIB (Homo sapiens, UniProt Q01892 1-262); settings: protein: recombinant; tags: N-terminal GST; dsDNA, one strand shown
SPIB, sequence (Q01892 whole entry): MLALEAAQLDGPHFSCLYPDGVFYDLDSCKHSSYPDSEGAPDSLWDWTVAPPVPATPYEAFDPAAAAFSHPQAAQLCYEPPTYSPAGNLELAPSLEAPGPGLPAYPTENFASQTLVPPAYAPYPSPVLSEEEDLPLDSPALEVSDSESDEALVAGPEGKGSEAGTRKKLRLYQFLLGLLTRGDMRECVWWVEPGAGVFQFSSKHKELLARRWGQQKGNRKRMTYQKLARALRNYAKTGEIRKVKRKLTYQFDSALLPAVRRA
In short: as §1

ELK3 = molecular target: T6, ELK3 (Homo sapiens, UniProt P41970 1-407); settings: protein: recombinant; tags: N-terminal GST; dsDNA, one strand shown
T6 sequence: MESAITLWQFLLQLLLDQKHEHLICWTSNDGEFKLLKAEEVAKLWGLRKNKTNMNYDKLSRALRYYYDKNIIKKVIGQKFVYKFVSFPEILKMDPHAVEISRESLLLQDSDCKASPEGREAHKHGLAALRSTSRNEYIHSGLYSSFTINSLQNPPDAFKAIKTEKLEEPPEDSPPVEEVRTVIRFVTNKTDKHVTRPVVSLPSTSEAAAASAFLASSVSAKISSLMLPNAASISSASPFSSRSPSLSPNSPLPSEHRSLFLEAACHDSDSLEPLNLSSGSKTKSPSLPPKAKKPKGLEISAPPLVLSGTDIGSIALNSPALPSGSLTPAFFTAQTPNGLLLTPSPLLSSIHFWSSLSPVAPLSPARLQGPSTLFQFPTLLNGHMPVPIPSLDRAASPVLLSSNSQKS
In short: as §1

FEV = molecular target: T7, FEV (Homo sapiens, UniProt Q99581 1-238); settings: protein: recombinant; tags: N-terminal GST; dsDNA, one strand shown
T7 sequence: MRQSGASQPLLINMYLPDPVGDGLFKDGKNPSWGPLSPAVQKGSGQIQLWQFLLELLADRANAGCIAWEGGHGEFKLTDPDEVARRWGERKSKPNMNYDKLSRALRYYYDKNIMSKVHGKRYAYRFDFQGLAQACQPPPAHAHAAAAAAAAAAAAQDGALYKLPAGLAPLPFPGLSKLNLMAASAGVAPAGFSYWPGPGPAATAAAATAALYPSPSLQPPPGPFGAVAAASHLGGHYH
In short: as §1

ETV5 = ETV5 (Homo sapiens, UniProt P41161 1-510); settings: protein: recombinant; tags: N-terminal GST; dsDNA, one strand shown
ETV5, sequence (P41161 whole entry): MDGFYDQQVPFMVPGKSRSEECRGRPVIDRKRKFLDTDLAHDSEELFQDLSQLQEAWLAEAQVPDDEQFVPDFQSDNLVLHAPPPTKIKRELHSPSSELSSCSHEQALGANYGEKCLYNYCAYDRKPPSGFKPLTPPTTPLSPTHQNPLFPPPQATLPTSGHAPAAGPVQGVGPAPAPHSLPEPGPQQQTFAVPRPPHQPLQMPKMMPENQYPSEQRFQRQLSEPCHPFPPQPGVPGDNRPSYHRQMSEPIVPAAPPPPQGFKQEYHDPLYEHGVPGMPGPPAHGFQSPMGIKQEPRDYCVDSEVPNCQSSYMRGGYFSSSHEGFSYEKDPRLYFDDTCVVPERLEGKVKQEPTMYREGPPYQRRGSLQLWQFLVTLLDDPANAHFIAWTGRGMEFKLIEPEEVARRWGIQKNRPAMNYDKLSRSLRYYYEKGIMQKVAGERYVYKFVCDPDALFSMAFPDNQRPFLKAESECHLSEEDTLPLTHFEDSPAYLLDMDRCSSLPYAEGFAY
In short: as §1

HSF1 = HSF1 (Homo sapiens, UniProt Q00613 1-529); settings: protein: recombinant; tags: N-terminal GST; chain copies: 3; dsDNA, one strand shown
HSF1, sequence (Q00613 whole entry): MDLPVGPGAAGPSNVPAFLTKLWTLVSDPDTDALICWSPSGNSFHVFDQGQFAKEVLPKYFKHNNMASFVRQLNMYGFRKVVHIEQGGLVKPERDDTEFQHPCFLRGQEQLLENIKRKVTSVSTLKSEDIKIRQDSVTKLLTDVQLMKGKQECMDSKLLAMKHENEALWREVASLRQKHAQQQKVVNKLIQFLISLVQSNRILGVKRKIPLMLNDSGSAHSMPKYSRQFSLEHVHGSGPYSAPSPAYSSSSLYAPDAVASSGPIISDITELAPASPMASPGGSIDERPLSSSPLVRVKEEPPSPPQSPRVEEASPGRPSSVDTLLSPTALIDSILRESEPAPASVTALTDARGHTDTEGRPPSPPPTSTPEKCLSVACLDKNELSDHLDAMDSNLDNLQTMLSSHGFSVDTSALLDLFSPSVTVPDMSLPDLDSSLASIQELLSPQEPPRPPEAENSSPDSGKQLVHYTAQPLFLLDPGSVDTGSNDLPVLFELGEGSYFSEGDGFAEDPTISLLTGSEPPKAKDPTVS
In short: as §1

SPIC = molecular target: T8, SPIC (Homo sapiens, UniProt Q8N5J4 1-248); settings: protein: recombinant; tags: N-terminal GST; dsDNA, one strand shown
T8 sequence: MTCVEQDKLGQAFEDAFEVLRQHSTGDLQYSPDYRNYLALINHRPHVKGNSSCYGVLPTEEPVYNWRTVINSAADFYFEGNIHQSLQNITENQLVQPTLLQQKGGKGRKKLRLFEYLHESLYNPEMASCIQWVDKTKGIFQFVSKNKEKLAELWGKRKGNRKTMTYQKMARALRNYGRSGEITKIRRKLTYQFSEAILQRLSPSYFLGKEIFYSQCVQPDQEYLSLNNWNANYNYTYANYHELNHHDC
In short: as §1

ELF4 = ELF4 (Homo sapiens, UniProt Q99607 1-663); settings: protein: recombinant; tags: N-terminal GST; dsDNA, one strand shown
ELF4, sequence (Q99607 whole entry): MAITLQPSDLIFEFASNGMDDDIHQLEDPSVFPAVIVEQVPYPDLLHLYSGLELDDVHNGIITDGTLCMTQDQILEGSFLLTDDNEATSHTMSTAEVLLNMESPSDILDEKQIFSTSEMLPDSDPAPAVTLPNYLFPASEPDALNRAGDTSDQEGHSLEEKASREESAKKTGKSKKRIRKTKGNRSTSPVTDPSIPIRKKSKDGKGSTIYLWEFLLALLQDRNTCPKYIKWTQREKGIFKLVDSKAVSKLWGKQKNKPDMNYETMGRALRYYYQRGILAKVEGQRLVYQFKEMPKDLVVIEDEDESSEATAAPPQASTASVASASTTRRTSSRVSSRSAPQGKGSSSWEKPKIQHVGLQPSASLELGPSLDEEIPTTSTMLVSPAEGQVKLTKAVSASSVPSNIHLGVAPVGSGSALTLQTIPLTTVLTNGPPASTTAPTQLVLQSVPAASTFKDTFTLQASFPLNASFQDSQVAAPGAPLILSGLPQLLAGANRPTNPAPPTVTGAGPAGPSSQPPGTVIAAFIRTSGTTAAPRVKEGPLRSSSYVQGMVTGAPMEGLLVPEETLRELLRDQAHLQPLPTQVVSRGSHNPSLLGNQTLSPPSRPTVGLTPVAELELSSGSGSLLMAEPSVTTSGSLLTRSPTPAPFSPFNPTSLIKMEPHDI
In short: as §1

ELK4 = molecular target: T9, ELK4 (Homo sapiens, UniProt P28324-2 1-405); settings: protein: recombinant; tags: N-terminal GST; dsDNA, one strand shown
T9 sequence: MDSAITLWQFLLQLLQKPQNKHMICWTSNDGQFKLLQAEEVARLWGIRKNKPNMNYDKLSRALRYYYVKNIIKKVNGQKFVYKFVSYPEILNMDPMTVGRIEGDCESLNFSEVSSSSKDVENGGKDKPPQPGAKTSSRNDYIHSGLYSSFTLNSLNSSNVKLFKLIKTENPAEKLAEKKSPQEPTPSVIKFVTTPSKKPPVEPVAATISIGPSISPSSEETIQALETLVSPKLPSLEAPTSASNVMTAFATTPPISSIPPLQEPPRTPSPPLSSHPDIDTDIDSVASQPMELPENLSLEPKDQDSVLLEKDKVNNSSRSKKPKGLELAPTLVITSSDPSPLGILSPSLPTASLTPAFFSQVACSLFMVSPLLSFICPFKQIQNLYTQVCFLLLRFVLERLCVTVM
In short: as §1

ETV2 = molecular target: T10, ETV2 (Homo sapiens, UniProt O00321 1-342); settings: protein: recombinant; tags: N-terminal GST; dsDNA, one strand shown
T10 sequence: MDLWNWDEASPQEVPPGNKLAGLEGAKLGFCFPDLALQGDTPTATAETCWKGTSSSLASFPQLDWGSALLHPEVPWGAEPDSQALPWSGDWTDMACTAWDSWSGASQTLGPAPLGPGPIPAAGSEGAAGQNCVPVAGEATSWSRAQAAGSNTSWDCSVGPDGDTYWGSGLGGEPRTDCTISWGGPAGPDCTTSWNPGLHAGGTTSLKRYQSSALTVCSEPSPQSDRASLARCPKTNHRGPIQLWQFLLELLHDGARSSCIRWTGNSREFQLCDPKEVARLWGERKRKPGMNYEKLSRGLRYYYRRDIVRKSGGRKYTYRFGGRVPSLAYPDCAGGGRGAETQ
In short: as §1

ELF3 = molecular target: T11, ELF3 (Homo sapiens, UniProt P78545 1-371); settings: protein: recombinant; tags: N-terminal GST; dsDNA, one strand shown
T11 sequence: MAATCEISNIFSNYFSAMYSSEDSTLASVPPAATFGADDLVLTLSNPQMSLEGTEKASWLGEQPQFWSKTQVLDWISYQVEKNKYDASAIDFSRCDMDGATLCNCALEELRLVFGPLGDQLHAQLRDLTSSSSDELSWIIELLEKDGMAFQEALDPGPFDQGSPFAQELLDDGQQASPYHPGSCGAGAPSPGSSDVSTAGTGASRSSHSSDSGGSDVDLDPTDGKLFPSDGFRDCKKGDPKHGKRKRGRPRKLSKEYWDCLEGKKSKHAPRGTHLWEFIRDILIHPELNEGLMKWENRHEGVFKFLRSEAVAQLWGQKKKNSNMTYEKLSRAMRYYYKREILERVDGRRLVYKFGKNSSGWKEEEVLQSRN
In short: as §1

CRX = CRX (Homo sapiens, UniProt O43186 1-299); settings: protein: recombinant; tags: N-terminal GST; dsDNA, one strand shown
CRX, sequence (O43186 whole entry): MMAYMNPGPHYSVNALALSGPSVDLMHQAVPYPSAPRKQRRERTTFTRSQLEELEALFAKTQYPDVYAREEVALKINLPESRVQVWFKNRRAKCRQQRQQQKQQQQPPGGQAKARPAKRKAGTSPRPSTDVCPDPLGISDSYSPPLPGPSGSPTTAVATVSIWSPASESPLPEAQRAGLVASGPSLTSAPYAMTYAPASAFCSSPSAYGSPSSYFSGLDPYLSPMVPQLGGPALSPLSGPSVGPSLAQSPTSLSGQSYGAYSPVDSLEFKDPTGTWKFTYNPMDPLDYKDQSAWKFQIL
In short: as §1

ETV1 = ETV1 (Homo sapiens, UniProt P50549 1-477); settings: protein: recombinant; tags: N-terminal GST; dsDNA, one strand shown
ETV1, sequence (P50549 whole entry): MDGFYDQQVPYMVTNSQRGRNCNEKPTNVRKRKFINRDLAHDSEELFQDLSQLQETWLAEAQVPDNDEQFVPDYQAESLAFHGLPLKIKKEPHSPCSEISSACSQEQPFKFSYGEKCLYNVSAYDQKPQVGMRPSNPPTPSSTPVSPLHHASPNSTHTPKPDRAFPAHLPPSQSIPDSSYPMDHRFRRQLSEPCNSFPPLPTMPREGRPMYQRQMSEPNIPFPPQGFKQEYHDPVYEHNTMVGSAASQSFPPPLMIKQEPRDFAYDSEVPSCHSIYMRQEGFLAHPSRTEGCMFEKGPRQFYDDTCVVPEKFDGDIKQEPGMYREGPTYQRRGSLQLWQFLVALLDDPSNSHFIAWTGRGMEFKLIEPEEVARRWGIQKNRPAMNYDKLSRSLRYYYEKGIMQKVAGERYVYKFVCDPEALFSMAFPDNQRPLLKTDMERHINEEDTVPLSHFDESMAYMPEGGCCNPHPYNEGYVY
In short: as §1

Sequence: TTCAAT
- binding signal (FLI1): 1.33 fold enrichment (6-mer frequency, TF over GST control)
- binding signal (ELK1): 1.42 fold enrichment (6-mer frequency, TF over GST control)
- binding signal (GABPA): 1.42 fold enrichment (6-mer frequency, TF over GST control)
- binding signal (ERG): 1.41 fold enrichment (6-mer frequency, TF over GST control)
- binding signal (ELF1): 1.37 fold enrichment (6-mer frequency, TF over GST control)
- binding signal (EHF): 1.34 fold enrichment (6-mer frequency, TF over GST control)
- binding signal (SPI1): 1.38 fold enrichment (6-mer frequency, TF over GST control)
- binding signal (SPIB): 1.36 fold enrichment (6-mer frequency, TF over GST control)
- binding signal (ELK3): 1.26 fold enrichment (6-mer frequency, TF over GST control)
- binding signal (FEV): 1.31 fold enrichment (6-mer frequency, TF over GST control)
- binding signal (ETV5): 1.32 fold enrichment (6-mer frequency, TF over GST control)
- binding signal (HSF1): 1.27 fold enrichment (6-mer frequency, TF over GST control)
- binding signal (SPIC): 1.43 fold enrichment (6-mer frequency, TF over GST control)
- binding signal (ELF4): 1.33 fold enrichment (6-mer frequency, TF over GST control)
- binding signal (ELK4): 1.42 fold enrichment (6-mer frequency, TF over GST control)
- binding signal (ETV2): 1.43 fold enrichment (6-mer frequency, TF over GST control)
- binding signal (ELF3): 1.36 fold enrichment (6-mer frequency, TF over GST control)
- binding signal (CRX): 1.38 fold enrichment (6-mer frequency, TF over GST control)
- binding signal (ETV1): 1.45 fold enrichment (6-mer frequency, TF over GST control)
